We go through 40 sequences from the supplement of paper PMC6555819.

In this assay the test system is VDR:RXRa (NR concentration 270 nM, RXRa partner concentration 90 nM). Briefly: PBM binding z-score (relative to random genomic background probes); higher = stronger binding; sequences stand for … in GC…GCGATTGACAGCGTAGAATGAAGG
On the procedure:
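Protein-binding microarray (Agilent 4x180K custom design, double-stranded 60-nt probes: 5' GC cap, 34-nt variable region, 24-nt constant primer region; full probe sequence given). Purified or IVT nuclear receptor:RXRα heterodimers (3:1 NR:RXRα, mostly 270:90 nM) or homodimers were incubated for 1 h in PBS with 2% milk and no ligand, then detected with Alexa488 antibodies. Fluorescence from o1-orientation probes (~5 replicates averaged) was converted to z-scores against 500 random hg19 background probes. Variable regions are seed direct-repeat (DR0–DR5) sites, all their single-nucleotide variants and half-site ablations.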
For CCGAGTAGGTTACGAGGGGGCATGCAGTGCGAAT, the PBM binding z-score is 4.63.
The figure for CAACCTAGGTCACCGGAAGGTCAAAGTCCGCATG is 6.51.
With CCAGACAGGTGAAAGGTCACTCAGTCTGGTACGC, the PBM binding z-score is 5.03.
For the sequence CCTACTGGGGCAAAGGTCATTGATTCCAATGCTC, the PBM binding z-score was found to be 4.96.
Then ATCGAAAGGGCGTGAGGTGAGTATACAGAAAGGC, with 0.49; and TAGCCTAGGTCATTCAGGGGCTAGTATAGAAAGC, with 2.8; and CGTCAAAGTTCAACTAAGGTAACGTATAGCACGC, with 4.92.
TCGAGTAGGTTACGGGGGCCTTCAGGGATGAAGA returned a PBM binding z-score of 2.11.
For the sequence CTTAGTTGGTCAAGGTCACACACGCTATAGGTAC, the PBM binding z-score turned out to be 4.52.
The figure for CTATGTAGCTTAAGGGGGTCATTCAGTTTGAAAG is 6.4; for CGAACTAGGTCAAAAGACAGTGAAAGGCGACGTA it is 0.721.
The figure for GCTAGTTTGTCAGTAAAAGGTCACACACCGGTCG is 3.95.
Then TCGAGTAGGTTCCGGGGGCATTCAGGGATGAAGA, with 2.54.
The sequence CATAGTTGGTCAAGGTCACACACGCTATAGGTAC came in with a PBM binding z-score of 4.32.
As to CTATGTAGGTTAAGGGGGTCATTCGGTTTGAAAG, the PBM binding z-score was 7.56.
For the sequence CTATATAGGTTAAGGGGGTCATTCAGTTTGAAAG, the PBM binding z-score worked out at 7.71.
The figure for GACACAGGGTCAGCTAGAGGCCAGAGTATGGAAA is 3.19; for CCTTACGGGTCACTCAAGGTTATAGCATCGGAGT it is 5.32.
Turning to CCTAGTAGGTTACGAGGGGGCATTCAGTGCGAAT, the PBM binding z-score was found to be 5.12.
Take TCTAGTTGGTCGCGGAGGTCACACACGACGGGTA: the PBM binding z-score worked out at 4.55.
As for CGTCCAAGCTCAGCAGGTCAGTGAAAGCGACGTG, the PBM binding z-score is -0.352.
CAAACTAGGTCACAGAGGTCAACGTCCGTGCGTA displayed a PBM binding z-score of 7.74.
CCTACTGGGCCGAGGTCATTGATCAGTCAAAGCA returned a PBM binding z-score of 4.12.
Turning to TCTCGGAGGACACGAAACGTCAGAGCTCGACATC, the PBM binding z-score was -0.163.
The figure for TCTAGTTGGTCAAAGGTCAAACACTCGAAATGCG is 5.41; for GATACAGGGTCAGCTTGAGGCCAGAGTATGGAAA it is 3.33; for CGAACTAGGTCAAAGGATAGTGAAAGGCGACGTA it is 1.12.
Take CGTGCAAGGTCAGAGAGGTCAGTGAATGCCGAGT: the PBM binding z-score worked out at 7.22.
Sequence CCGAGTAGTTTACGAGGGGGCATTCAGTGCGAAT yielded a PBM binding z-score of 4.03.
Then TAGCCTAGGTCATGCGGGCCAGTATAGTGTCGGC, with 2.89; and CCGTACGGGTCAAGGTTATAGCACGGGTGGTACG, with 3.43.
Sequence TCTCGGAGGACACGAAGGTCAGCGCTTTCCAGAG had a PBM binding z-score of 2.35.
Sequence CCTGCTCGGTCAATGGTCAGCTAAAGCAGCTCGC gave a PBM binding z-score of -0.375.
Take CGAACTAGGTGAAAGGACAGTGAAAGGCGACGTA: the PBM binding z-score was -0.353.
Consider CCGAGTAGGTTAAGAGGGGGCATTCAGTGCGAAT, for which the PBM binding z-score is 5.44.
On to GATACAGGGTGAGCTAGAGGCCAGAGTATGGAAA, for which the PBM binding z-score is -0.523.
As to ACTCGGAGGACAAACGTCAGAGCTACGCCAGTGA, the PBM binding z-score is -0.401.
Consider CGAACTAGGTAACCAGGACAGTGAAGAGGTTGGA, for which the PBM binding z-score is -0.0408.
Then CCGACGGGGGCAAGGTTACCATAACGCACAGCCA, with 3.01; and CGAACTAGGTCAAAGGCCAGTGAAAGGCGACGTA, with 1.74.
